# According to the antibiotic and cytotoxicity screens of Wong et al. (2023):
# Hit rate of the full screen: of about 39,000 compounds, about 1,500 (3.8%) were called active. The entries come from a sample that favours actives as a whole.
# System: HSkMC (human skeletal muscle cells)
# Experiment: cytotoxicity call (relative viability < 0.9)
# Conditions: 10 µM
row,SMILES,cytotoxicity call
1,C=CC(=O)NCCCCNC(=O)C=C,inactive
2,C[C@H]1CN([C@@H](C)CO)C(=O)c2cccc(NC(=O)Nc3ccc(C(F)(F)F)cc3)c2O[C@@H]1CN(C)C(=O)Nc1cccc2ccccc12,active
3,CC(C)c1nc(/N=C/N(C)C)nc(=O)n1C,inactive
4,CO[C@@H]1CN(C)C(=O)c2ccc(NS(=O)(=O)c3cn(C)cn3)cc2OC[C@H](C)N(CCC(F)(F)F)C[C@H]1C,inactive
5,COc1ccc(NC(=O)N(C)C[C@H]2OCCCC[C@@H](C)Oc3ccc(NC(=O)Nc4ccc5c(c4)OCO5)cc3C(=O)N([C@@H](C)CO)C[C@H]2C)cc1,inactive
6,C[C@@H]1CN([C@@H](C)CO)C(=O)c2cc(NC(=O)Nc3ccccc3)ccc2O[C@@H](C)CCCCO[C@@H]1CN(C)Cc1ccncc1,inactive
7,COc1ccccc1CNC(=O)C[C@H]1CC[C@H]2[C@@H](COC[C@H](O)CN2C(=O)Nc2ccc(F)cc2)O1,inactive
8,OC1(c2ccc(Cl)c(C(F)(F)F)c2)CCN(CCCC(c2ccc(F)cc2)c2ccc(F)cc2)CC1 [listing 2 of 2 here],active
9,C[C@H]1CN([C@@H](C)CO)C(=O)Cc2cc(NC(=O)CCC(F)(F)F)ccc2O[C@H]1CN(C)S(=O)(=O)c1ccccc1,inactive
10,COc1ccc(NC(=O)Nc2ccc3c(c2)C(=O)N([C@@H](C)CO)C[C@H](C)[C@H](CN(C)Cc2ccc(Cl)c(Cl)c2)O3)cc1,active
11,CCNC(=O)C[C@@H]1C=C[C@H](NC(=O)C2CC2)[C@@H](CO)O1,inactive
12,Cc1ccc(S(=O)(=O)N(C)C[C@H]2Oc3ccc(NC(=O)CCCN(C)C)cc3CC(=O)N([C@H](C)CO)C[C@@H]2C)cc1,inactive
13,C[C@H](CO)N1C[C@H](C)[C@H](CN(C)C(=O)Nc2cccc3ccccc23)Oc2c(NC(=O)NC3CCCCC3)cccc2C1=O,inactive
14,C[C@@H]1O[C@H](O[C@H]2[C@H](OC(=O)[C@]34CCC(C)(C)C[C@@H]3C3=CC[C@@H]5[C@@]6(C)CC[C@H](O[C@@H]7O[C@@H](C)[C@H](O[C@@H]8OC[C@@H](O)[C@H](O)[C@H]8O)[C@@H](O)[C@H]7O)C(C)(C)[C@@H]6CC[C@@]5(C)[C@]3(C)C[C@@H]4O)OC[C@H](O)[C@H]2O)[C@H](O)[C@H](O)[C@H]1O[C@@H]1O[C@H](CO)[C@@H](O)[C@H](O)[C@H]1O,inactive
15,C[C@H]1CN([C@@H](C)CO)C(=O)c2cc(Br)cnc2O[C@@H]1CN(C)Cc1cccc(C(=O)O)c1,inactive
16,C[C@H](CO)N1C[C@H](C)[C@@H](CN(C)Cc2ccc(Oc3ccccc3)cc2)Oc2cc(-c3ccncc3)ccc2S1(=O)=O,inactive
17,COc1ccc(S(=O)(=O)N(C)C[C@@H]2Oc3ccc(NS(=O)(=O)c4cn(C)cn4)cc3C(=O)N([C@H](C)CO)C[C@H]2C)cc1,inactive
18,O=S(=O)(NCC[C@@H]1CC[C@@H](NS(=O)(=O)c2ccccc2Cl)[C@@H](CO)O1)c1ccc(F)cc1,inactive
19,O[C@H]1[C@H](O)[C@@H](O)[C@H](O)[C@H](O)[C@H]1O,inactive
20,CC(C)NC(=O)N(C)C[C@H]1Oc2ccc(NC(=O)NC3CCCCC3)cc2CC(=O)N([C@@H](C)CO)C[C@H]1C,inactive
21,C[C@H]1CN([C@@H](C)CO)C(=O)c2cc(-c3ccc(C(=O)N(C)C)cc3)cnc2O[C@@H]1CN(C)C(=O)c1ccncc1,inactive
22,N#Cc1ccc(Oc2ccccn2)cc1,inactive

row,SMILES,cytotoxicity call
1,COc1ccc2c3c([nH]c2c1)[C@H](CO)N(C[C@]13CCN(CC1)Cc1ccccc1OC)C(=O)Nc1ccc(cc1)F,inactive
2,O=C(CN1CCOCC1)NCC[C@H]1CC[C@H](NC(=O)c2ccccc2F)[C@@H](CO)O1,inactive
3,CC(C)NC(=O)N(C)C[C@@H]1Oc2ccc(NS(=O)(=O)c3ccccc3)cc2C(=O)N([C@@H](C)CO)C[C@@H]1C,inactive
4,COc1ccccc1CNC(=O)C[C@H]1C[C@H]2c3cc(NC(=O)NC4CCCC4)ccc3O[C@H]2[C@H](CO)O1,inactive
5,Cc1ccc(S(=O)(=O)Nc2ccc3c(c2)C(=O)N([C@H](C)CO)C[C@@H](C)[C@H](CN(C)S(=O)(=O)c2ccc(Cl)cc2)OCCCC[C@@H](C)O3)cc1,inactive
6,Cc1ccc(S(=O)(=O)Nc2ccc3c(c2)CC(=O)N([C@@H](C)CO)C[C@H](C)[C@@H](CN(C)Cc2ccc(Oc4ccccc4)cc2)O3)cc1,active
7,CNC(=O)C[C@H]1CC[C@@H]2[C@H](COC[C@H](O)CN2C(=O)c2ccccn2)O1,inactive
8,C[C@@H]1CN([C@@H](C)CO)C(=O)c2cc(NC(=O)Nc3ccc4c(c3)OCO4)ccc2O[C@H]1CN(C)Cc1ccc(Oc2ccccc2)cc1,inactive
9,Cc1noc(C)c1NC(=O)Nc1ccc2c(c1)CC(=O)N([C@@H](C)CO)C[C@H](C)[C@H](CN(C)S(=O)(=O)c1c(C)noc1C)O2,inactive
10,O=C(C[C@H]1C=C[C@@H](NS(=O)(=O)c2ccc(F)cc2)[C@@H](CO)O1)N1CCC(Cc2ccccc2)CC1,inactive
11,C[C@H]1CN([C@@H](C)CO)C(=O)Cc2cc(NS(=O)(=O)c3cccs3)ccc2O[C@@H]1CN(C)Cc1ccc(Oc2ccccc2)cc1,inactive
12,C[C@H]1CN([C@@H](C)CO)C(=O)Cc2cc(NC(=O)Nc3ccc(C(F)(F)F)cc3)ccc2O[C@H]1CN(C)C(=O)Nc1ccc(F)cc1,inactive
13,C/C(=N\N)c1ccc2ccccc2c1,inactive
14,COC(=O)[C@H](Cc1ccccc1)N1CC2=CCCC=C[C@H]2[C@@H]1[C@@H](O)CCn1cc(CCC(=O)NO)nn1,inactive
15,Cc1ccc(S(=O)(=O)N(C)C[C@@H]2Oc3ccc(NC(=O)Nc4ccc(C(F)(F)F)cc4)cc3CC(=O)N([C@@H](C)CO)C[C@H]2C)cc1,active
16,C[C@@H]1CCCCO[C@H](CN(C)S(=O)(=O)c2cccs2)[C@@H](C)CN([C@@H](C)CO)C(=O)c2cc(NC(=O)Nc3ccc(C(F)(F)F)cc3)ccc2O1,active
17,CCCCCCCCCCCCCCCC(=O)OCC(NC(=O)C(Cl)Cl)C(O)c1ccc([N+](=O)[O-])cc1 (stereo unspecified),inactive
18,C[C@@H]1O[C@@H](O[C@H]2[C@H](Oc3cc(O)c4c(c3)O[C@H](c3ccc(O)cc3)CC4=O)O[C@H](CO)[C@@H](O)[C@@H]2O)[C@H](O)[C@H](O)[C@H]1O,inactive
19,Cc1cc(C(=O)Nc2cccc3c2O[C@H](CN(C)C(=O)Nc2c(C)noc2C)[C@H](C)CN([C@@H](C)CO)C3=O)n(C)n1,inactive
20,CCNC(=S)N1CCOCC1,inactive
21,O=C(C[C@@H]1CC[C@H]2[C@@H](COC[C@H](O)CN2C(=O)c2ccncc2)O1)NC1CCC1,inactive
22,C[C@H]1CN([C@@H](C)CO)S(=O)(=O)c2ccc(C#Cc3ccccc3F)cc2O[C@@H]1CN(C)C(=O)c1ccc2c(c1)OCO2,inactive

row,SMILES,cytotoxicity call
1,C(=N\c1nnc2nc[nH]n12)/c1ccco1,inactive
2,CN(C)CC[C@H](CSc1ccccc1)Nc1ccc(S(=O)(=O)NC(=O)c2ccc(N3CCN(Cc4ccccc4-c4ccc(Cl)cc4)CC3)cc2)cc1[N+](=O)[O-],inactive
3,CCc1cccc(NC(=O)O[C@H]2[C@H](OC(=O)Nc3ccccc3-c3ccccc3)[C@H](OC(=O)Nc3ccccc3-c3ccccc3)[C@@H](OC)O[C@@H]2CO)c1,inactive
4,C[C@@H]1CCCCO[C@H](CN(C)Cc2ccc(Cl)c(Cl)c2)[C@H](C)CN([C@@H](C)CO)C(=O)c2cc(NC(=O)Nc3ccc4c(c3)OCO4)ccc2O1,active
5,OC1(c2ccc(Cl)c(C(F)(F)F)c2)CCN(CCCC(c2ccc(F)cc2)c2ccc(F)cc2)CC1 [listing 1 of 2 here],active
6,C[C@H]1CN([C@@H](C)CO)C(=O)c2cc(NC(=O)Nc3ccc(F)cc3)ccc2O[C@@H]1CN(C)C(=O)Nc1cccc2ccccc12,inactive
7,Cc1noc(C)c1NC(=O)Nc1cccc2c1O[C@@H](CN(C)S(C)(=O)=O)[C@H](C)CN([C@@H](C)CO)C2=O,inactive
8,Cc1noc(C)c1NC(=O)Nc1ccc2c(c1)C(=O)N([C@@H](C)CO)C[C@H](C)[C@H](CN(C)Cc1ccc(Cl)c(Cl)c1)OCCCC[C@@H](C)O2,inactive
9,C[C@H](CO)N1C[C@H](C)[C@@H](CN(C)C(=O)Nc2cccc3ccccc23)Oc2ccc(NC(=O)Cc3ccccc3)cc2CC1=O,active
10,COc1ccc(NC(=O)N(C)C[C@H]2Oc3ncc(C#CCN(C)C)cc3C(=O)N([C@@H](C)CO)C[C@@H]2C)cc1,inactive
11,COc1ccc(CN(C)C[C@@H]2OCCCC[C@@H](C)Oc3ccc(NC(=O)Nc4cccc5ccccc45)cc3C(=O)N([C@H](C)CO)C[C@@H]2C)cc1,inactive
12,C[C@H]1CCCCO[C@H](CN(C)CC2CC2)[C@@H](C)CN([C@@H](C)CO)C(=O)c2cc(NC(=O)c3ccccc3)ccc2O1,inactive
13,CCOc1ccc2nc(C34CC5CC(CC(C5)C3)C4)ccc2c1,inactive
14,C=CCC[C@@H](Cc1ccc(F)cc1)C(=O)OC[C@@H](NC(=O)[C@@H](CC=C)CC(=O)N(CCO)Cc1ccccc1)c1ccccc1,active
15,COc1ccc(S(=O)(=O)Nc2ccc3c(c2)C(=O)N([C@@H](C)CO)C[C@@H](C)[C@@H](CN(C)Cc2ccc(C(=O)O)cc2)OCCCC[C@H](C)O3)cc1,inactive
16,NS(=O)(=O)C#Cc1ccccc1,active
17,C[C@@H]1CCCCO[C@H](CN(C)C(=O)Nc2ccc3c(c2)OCO3)[C@H](C)CN([C@H](C)CO)C(=O)c2cc(NC(=O)c3ccncc3)ccc2O1,inactive
18,C=CCC[C@H](Cc1ccc(F)cc1)C(=O)O[C@@H](CNC(=O)[C@H](CC=C)CC(=O)N(CCO)Cc1ccccc1)c1ccccc1,inactive
19,N#C[C@@H]1N[C@H](CO)[C@H]1c1ccccc1,inactive
20,C[C@@H]1CN([C@@H](C)CO)C(=O)Cc2cc(NC(=O)Nc3ccc(F)cc3)ccc2O[C@@H]1CN(C)Cc1ccc(C(F)(F)F)cc1,active
21,Cc1noc(C)c1NC(=O)N(C)C[C@H]1Oc2c(NC(=O)Nc3ccc(C(F)(F)F)cc3)cccc2C(=O)N([C@H](C)CO)C[C@@H]1C,inactive
22,COCCNC(=O)C[C@@H]1CC[C@H]2[C@@H](COc3ccc(NS(=O)(=O)c4ccc(Cl)cc4)cc3C(=O)N2C)O1,inactive
